From PubChem BioAssay (Tox21) come the findings set out here.

Assay [1] is described as follows: qHTS assay to test for compound auto fluorescence at 535 nm (green) in HEK293 cells (AID 720680). (Quantitative high-throughput screening tests each substance at several concentrations.)
Assay [2] is described as follows: qHTS assay to test for compound auto fluorescence at 460 nm (blue) in HEK293 cell free culture (AID 720681). In a few lines:
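Compounds were added to cell-free DMEM with 10% FBS and fluorescence read directly. The blue channel used 405 nm excitation and 460 nm emission, with triamterene as the reference fluorophore.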

The nature of assay [3]: qHTS assay to test for compound auto fluorescence at 535 nm (green) in HEK293 cell free culture (AID 720682). In a few lines:
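Measurement is a direct plate read of green fluorescence (485 nm in, 535 nm out) after compound addition to serum-supplemented DMEM lacking cells, with fluorescein used to express intensities.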

A short description of assay [4]: qHTS assay to test for compound auto fluorescence at 590 nm (red) in HEK293 cell free culture (AID 720683). In a few lines: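 Cell-free wells of DMEM with 10% FBS received compound, and intrinsic fluorescence was read at excitation/emission 540/590 nm. Values expressed as equivalence to Rose Bengal sodium.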
A short description of assay [5]: qHTS assay to test for compound auto fluorescence at 590 nm (red) in HepG2 cell free culture (AID 720684). In a few lines: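 Rose Bengal sodium served as the reference for red signal. Test compounds were dispensed into serum-containing MEM (10% FBS) without cells, and plates were read at 540/590 nm.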
Assay [6] is described as follows: qHTS assay to test for compound auto fluorescence at 460 nm (blue) in HepG2 cell free culture (AID 720685). In a few lines:
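Cell-free plates of MEM plus 10% FBS received 23 nL compound or DMSO vehicle; blue-channel (405/460 nm) intensity scored against triamterene as reference fluorophore.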

The nature of assay [7]: qHTS assay to test for compound auto fluorescence at 535 nm (green) in HepG2 cell free culture (AID 720686).
Assay [8] has as its target Glucocorticoid receptor (Homo sapiens) (UniProt P04150). Nature of the assay: qHTS assay to identify small molecule agonists of the glucocorticoid receptor (GR) signaling pathway (AID 720691; active = well fitted activation curve with a large enough effect in the signal ratio in the repeat runs, not every such curve was filed as active; the % refers to the signal ratio). The procedure, abridged:
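A HeLa cervical cancer line expressing GR and a glucocorticoid response element-driven beta-lactamase gene is treated with compounds for 18 h; LiveBLAzer B/G FRET substrate is then applied and fluorescence read.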

Assay [9] has the same target. Briefly: qHTS assay to identify small molecule antagonists of the glucocorticoid receptor (GR) signaling pathway (AID 720692; active = well fitted inhibition curve with a large enough effect in the signal ratio in the repeat runs, not every such curve was filed as active; the % refers to the signal ratio). In a few lines: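 GRE-bla HeLa line, dex-stimulated (5 nM final). Compound exposure 18 h, 37 C. Beta-lactamase FRET read after 2 h RT substrate.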
Assay [10] in a line: qHTS assay to identify small molecule antagonists of the glucocorticoid receptor (GR) signaling pathway - cell viability counter screen (AID 720693). Note: nearly all actives have a fitted effect of over 55% in size. Note: potency is the fitted concentration of half-maximal effect.
A short description of assay [11]: qHTS assay for identifying genotoxic compounds that show differential cytotoxicity against isogenic chicken DT40 cell lines with known DNA damage response pathways - wild type cell line (AID 743012). Note: nearly all actives have a fitted effect of over 60% in size. Note: potency is the fitted concentration of half-maximal effect. The procedure, abridged: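 300 wt DT40 cells/well; cpd (DMSO) pintool-transferred after ~0.5 h at 37 C/5% CO2; 40 h incubation; CellTiter-Glo added, 30 min RT; luminescence read.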

Assay [12] can be described thus: qHTS assay for identifying genotoxic compounds that show differential cytotoxicity against isogenic chicken DT40 cell lines with known DNA damage response pathways - Rad54/Ku70 mutant cell line (AID 743015). Note: nearly all actives have a fitted effect of over 60% in size. Note: potency is the fitted concentration of half-maximal effect.
Assay [13] in a line: qHTS assay to identify small molecule antagonists of the androgen receptor (AR) signaling pathway - cell viability counter screen (AID 743033; note: nearly all actives have a fitted effect of over 45% in size; note: potency is the fitted concentration of half-maximal effect).
Assay [14] is described as follows: qHTS assay to identify small molecule antagonists of the thyroid receptor (TR) signaling pathway - cell viability counter screen (AID 743064). Note: nearly all actives have a fitted effect of over 50% in size. Note: potency is the fitted concentration of half-maximal effect. The procedure, abridged: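 Compounds were tested on GH3.TRE-Luc cells in the presence of T3 at 1 nM final. Following 23.5 h at 37 °C, cell viability was quantified by CellTiter-Fluor.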
The nature of assay [15]: qHTS assay to test for compound auto fluorescence at 460 nm (blue) in HepG2 cells (AID 720687). In a few lines: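 HepG2 cells in MEM with 10% FBS, attached overnight at 37 C, were exposed to compound or DMSO for 1 hr at 37 C, 5% CO2. Blue fluorescence was read at 405/460 nm, with triamterene as reference fluorophore.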
Assay [16] is described as follows: qHTS assay for identifying genotoxic compounds that show differential cytotoxicity against isogenic chicken DT40 cell lines with known DNA damage response pathways - Rev3 mutant cell line (AID 743014). Note: nearly all actives have a fitted effect of over 55% in size.
A short description of assay [17]: qHTS assay to identify small molecule antagonists of the androgen receptor (AR) signaling pathway using the MDA cell line - cell viability counter screen (AID 743041; note: nearly all actives have a fitted effect of over 45% in size; note: potency is the fitted concentration of half-maximal effect). The procedure, abridged:
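Cytotoxicity counter screen: MDA-kb2 AR-luc cells, compound + R1881, 16 h, 37C, 0% CO2; CellTiter-Fluor added at 15.5 h, fluorescence read after 30 min.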

Assay [18] addresses Androgen receptor (Homo sapiens) (UniProt P10275). Briefly: qHTS assay to identify small molecule antagonists of the androgen receptor (AR) signaling pathway using the MDA cell line (AID 743042; note: nearly all actives have a fitted effect of over 55% in size; note: potency is the fitted concentration of half-maximal effect). In a few lines:
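MDA-kb2 breast carcinoma cells carrying MMTV-luciferase (AR/GR responsive) were co-treated with compounds and the agonist R1881 for 16 h at 37C. Inhibition read as ONE-Glo luminescence; CellTiter-Fluor fluorescence measured in parallel for cytotoxicity.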

Assay [19] has the same target. Nature of the assay: qHTS assay to identify small molecule antagonists of the androgen receptor (AR) signaling pathway (AID 743035; active = well fitted inhibition curve with a large enough effect in the signal ratio in the repeat runs, not every such curve was filed as active; the % refers to the signal ratio; note: potency is the fitted concentration of half-maximal effect). The procedure, abridged: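 In this cell-based reporter screen, compounds were tested in concentration series against R1881-activated HEK293 cells expressing beta-lactamase under UAS control; after 16 h at 37C, FRET substrate was added and fluorescence read 2 h later.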

For assay [20] the target is unchanged. Nature of the assay: qHTS assay to identify small molecule agonists of the androgen receptor (AR) signaling pathway (AID 743036; active = well fitted activation curve with a large enough effect in the signal ratio in the repeat runs, with a control signal flat, not every such curve was filed as active; the % refers to the signal ratio; note: potency is the fitted concentration of half-maximal effect). In a few lines: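 Beta-lactamase under UAS control, stably integrated in HEK293 GripTite cells, reports receptor activation. After 16 h compound treatment, cells received FRET substrate for 2 h at room temperature before fluorescence reading.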

Where “and” joins values, the source holds several entries; their conditions need not be identical. Equal values may be shown once. Inconclusive results are not listed. Some compounds were tested as several samples or in several runs, with calls that do not always agree. Calls of active or inactive are those of the source. Unless noted, calls come from the whole dose curve; as a rule, active = well fitted curve in the direction sought with a large enough effect in the repeat runs; inconclusive = weak or mixed curves; inactive = no such curve, though single readings can be large; an effect the other way counts as inactive or inconclusive.

Sequence of Androgen receptor (Homo sapiens) (P10275 whole entry, looked up): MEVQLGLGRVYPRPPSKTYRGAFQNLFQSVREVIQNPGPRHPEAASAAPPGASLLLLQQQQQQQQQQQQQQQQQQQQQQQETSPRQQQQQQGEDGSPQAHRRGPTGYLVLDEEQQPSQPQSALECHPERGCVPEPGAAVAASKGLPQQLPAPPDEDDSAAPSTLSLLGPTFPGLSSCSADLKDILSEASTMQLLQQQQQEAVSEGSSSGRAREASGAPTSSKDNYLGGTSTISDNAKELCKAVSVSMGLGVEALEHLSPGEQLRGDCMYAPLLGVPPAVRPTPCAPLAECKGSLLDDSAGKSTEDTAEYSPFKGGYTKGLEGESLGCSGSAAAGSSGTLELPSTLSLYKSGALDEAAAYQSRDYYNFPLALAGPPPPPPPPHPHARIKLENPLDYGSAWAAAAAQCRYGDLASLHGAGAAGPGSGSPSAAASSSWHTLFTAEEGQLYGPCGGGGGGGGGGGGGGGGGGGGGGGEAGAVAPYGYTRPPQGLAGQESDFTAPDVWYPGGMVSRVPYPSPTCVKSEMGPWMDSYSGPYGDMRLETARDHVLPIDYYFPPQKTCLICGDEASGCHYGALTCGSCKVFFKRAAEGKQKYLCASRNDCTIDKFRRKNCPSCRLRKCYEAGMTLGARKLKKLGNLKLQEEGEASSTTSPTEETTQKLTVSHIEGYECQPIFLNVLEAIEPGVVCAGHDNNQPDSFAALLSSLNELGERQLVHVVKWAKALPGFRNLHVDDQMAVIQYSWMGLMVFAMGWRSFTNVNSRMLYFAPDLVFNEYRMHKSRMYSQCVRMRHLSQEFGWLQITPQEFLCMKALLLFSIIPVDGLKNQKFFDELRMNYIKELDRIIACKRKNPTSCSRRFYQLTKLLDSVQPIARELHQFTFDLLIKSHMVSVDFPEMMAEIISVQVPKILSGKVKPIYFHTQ
Sequence of Glucocorticoid receptor (Homo sapiens) (P04150 whole entry, looked up): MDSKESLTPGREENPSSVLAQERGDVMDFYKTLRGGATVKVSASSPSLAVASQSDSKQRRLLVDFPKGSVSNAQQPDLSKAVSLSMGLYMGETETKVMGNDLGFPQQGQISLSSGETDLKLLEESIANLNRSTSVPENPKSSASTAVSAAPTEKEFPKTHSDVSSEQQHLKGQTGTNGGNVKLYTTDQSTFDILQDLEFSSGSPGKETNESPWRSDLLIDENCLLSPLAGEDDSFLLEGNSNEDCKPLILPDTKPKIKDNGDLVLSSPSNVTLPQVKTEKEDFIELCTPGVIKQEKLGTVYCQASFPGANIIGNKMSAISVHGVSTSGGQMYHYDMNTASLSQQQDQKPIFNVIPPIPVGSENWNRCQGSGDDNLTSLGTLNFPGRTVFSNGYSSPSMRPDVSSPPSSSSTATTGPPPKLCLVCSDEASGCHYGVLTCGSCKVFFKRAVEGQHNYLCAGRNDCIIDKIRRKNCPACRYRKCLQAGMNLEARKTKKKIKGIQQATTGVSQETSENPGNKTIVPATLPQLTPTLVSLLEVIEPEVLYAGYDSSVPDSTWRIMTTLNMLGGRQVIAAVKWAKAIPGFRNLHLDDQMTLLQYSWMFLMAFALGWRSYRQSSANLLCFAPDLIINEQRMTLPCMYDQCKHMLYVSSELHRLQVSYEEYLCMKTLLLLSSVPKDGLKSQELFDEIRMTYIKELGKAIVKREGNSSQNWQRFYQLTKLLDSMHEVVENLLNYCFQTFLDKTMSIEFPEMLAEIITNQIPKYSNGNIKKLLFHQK

As for `C=CS(=O)(=O)O`, the Potency result in assay [1], in assay [2], in assay [3], in assay [6], in assay [7] and in assay [8] was “inactive” in each case. In addition, the Potency result in assay [9], in assay [10], in assay [11], in assay [12], in [13] and in assay [14] was “inactive” each time. The call in [4] and in assay [5] was inactive.

Take `CC(=O)C1=C(C)[C@@H]2C[C@@]3(C1)[C@H](C)CC[C@H]3C2(C)C`: the Potency result in assay [1], in [2], in assay [3], in assay [6], in assay [7] and in assay [15] was “inactive” each time. For the same compound, the Potency entry in assay [10], in [11], in [16], in [12], in assay [13] and in [17] was “inactive” throughout. In addition, the call in assay [4] and in [5] was inactive. For the same compound, the Potency in [14] was 63.9 µM (active) and inactive.

`CC(C)(C)NCC(O)c1cc(O)cc(O)c1` (centres undefined): the Potency result in assay [1], in assay [2], in assay [3], in assay [6], in assay [7] and in [15] was “inactive” throughout. Further, the Potency result in assay [11], in [12], in [13] and in [17] was “inactive” in each case. The compound was classed as inactive in [4] and in assay [5].

As to `O=Nc1ccc(Nc2ccccc2)cc1`, the Potency entry in assay [1], in [2], in [3], in assay [6], in assay [7] and in assay [10] was “inactive” throughout. In addition, the outcome in assay [4] and in assay [5] was inactive. Moreover, the Potency in assay [11] was 3.88 µM (active) and 3.06 µM (active); in assay [12], 3.08 µM (active) and 2.17 µM (active); in assay [13], 17.5 µM (active) and 30.9 µM (active); in [17], 61.4 µM (active); in assay [18], 54.8 µM (active); in assay [14] it was 5.48 µM (active) and 6.86 µM (active).

Consider `CC(C)(C)c1ccccc1`, for which the Potency result in assay [1], in [2], in [3], in assay [6], in assay [7] and in [10] was “inactive” each time. The Potency result in [11], in assay [16], in assay [12], in [13], in assay [17] and in [14] was “inactive” in each case. The outcome in [4] and in assay [5] was inactive.

Turning to `OCCOCCN1CCN(C(c2ccccc2)c2ccc(Cl)cc2)CC1` (centres undefined), the Potency entry in [1], in assay [2], in assay [3], in assay [6], in [7] and in assay [15] was “inactive” in each case. In addition, the Potency entry in assay [10], in [13] and in [17] was “inactive” each time. Besides, the result in [4] and in assay [5] was inactive. The Potency is 38.1 µM (active) in assay [11], 30.2 µM (active) in assay [12] and 26.9 µM (active) in [14].

On to `Nc1cc(Cl)c(-c2cc(Cl)c(N)cc2Cl)cc1Cl`, for which the Potency result in [1], in assay [2], in assay [3], in assay [6], in [7] and in assay [15] was “inactive” in each case. Further, the compound was called inactive in assay [4] and in [5]. Moreover, the Potency was 54.9 µM (active) and 49 µM (active) in assay [10]; 5.44 µM (active) and 4.86 µM (active) in [11]; 2.73 µM (active) and 4.33 µM (active) in assay [12]; 43.6 µM (active) and 49 µM (active) in assay [13]; 21.9 µM (active) and 17.4 µM (active) in assay [19]; 54.4 µM (active) and 68.6 µM (active) in [18]. For the same compound, the Potency in assay [14] is 10.9 µM (active) and 8.63 µM (active).

In the case of `O=Cc1ccc(Cl)cc1`, the Potency entry in assay [1], in assay [2], in [3], in assay [6], in assay [7] and in [15] was “inactive” throughout. The Potency result in assay [10], in assay [11], in assay [12], in assay [13], in [19] and in assay [17] was “inactive” each time. Besides, in assay [18], the Potency entry is “inactive”. Moreover, the outcome in assay [4] and in assay [5] was inactive. The Potency in assay [20] was 19.4 µM (active).
